Consider ten molecules from PubChem BioAssay.

The inhibition is the drop in the measured response relative to a control, in per cent.

Assay [1] in a line: inhibitors of TNFa-induced NFkB p65 translocation, primary screen, imaging, HUVEC, MLSMR starter and 10KST1 sets (AID 438;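 active means inhibition above 20% together with a positive visual image hit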;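 further: compound added about 3h40 before a 20 min TNFalpha stimulation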;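 on inhibition: signal is the nuclear over cytoplasmic p65 intensity ratio per well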). The following applies: HUVEC TNFa-induced p65 nuclear translocation; cell count: measured here: nuclei count (cytotoxicity indicator), at 2.08 µM; inhibition: at 2 µM, stronger effect = higher value, 0% TNFa-plus-vehicle, 100% no-TNFa wells.
Assay [2] can be described thus: reduction of polyQ htt aggregates in cells – imaging, exon1htt(103Q)mCFP cells, high-content imaging, primary screen (AID 483;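 active means visual image review flags a hit and inhibition of aggregation exceeds 20%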;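 further: compound exposure lasted 3 days before fixation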;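 on nuclei count: percent of the per-plate median nuclei count of sample wells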). The following applies: exon1htt(103Q)mCFP cell line, aggregate imaging, at 2 µM; inhibition of aggregation: stronger effect = higher value; nuclei count: measured here: cell count, toxicity.
Assay [3] can be described thus: endothelial E-selectin expression blockers – imaging, HUVEC, immunofluorescence, MLSMR starter and 10KST1 sets, primary screen (AID 487;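 active means visually confirmed hit in the image check and inhibition above 20%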;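 on inhibition: signal is fraction of cell area covered by stained E-selectin grains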;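 on nuclei count: 100% = median nuclei count of all wells on the same plate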). Conditions: HUVEC TNFalpha-induced E-selectin immunofluorescence imaging, at 2 µM; inhibition: stronger effect = higher value; nuclei count: measured here: cell number, toxicity.
Assay [4] is described as follows: Primary imaging screen for DUSP6 inhibitors that restore phospho-Erk in transfected HeLa cells, chemical complementation (AID 609;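 active means compounds giving at least 50% inhibition in the cell-based MKP-3 phosphatase rescue imaging test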;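 on inhibition: phospho-Erk level distribution per well compared with pooled transfected vehicle control wells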). Conditions: HeLa MKP-3 transfected, phospho-Erk imaging KS statistic, at 10 µM, cells stimulated with TPA for 15 min.
In assay [5] the target is Dual specificity protein phosphatase 6 (Homo sapiens) (UniProt Q16828). Described as above. Conditions: HeLa MKP-3 transfected, phospho-Erk imaging KS statistic; at 10 µM; stronger effect = higher value; cells stimulated with TPA for 15 min.
Sequence of Dual specificity protein phosphatase 6 (Homo sapiens) (Q16828 whole entry, looked up): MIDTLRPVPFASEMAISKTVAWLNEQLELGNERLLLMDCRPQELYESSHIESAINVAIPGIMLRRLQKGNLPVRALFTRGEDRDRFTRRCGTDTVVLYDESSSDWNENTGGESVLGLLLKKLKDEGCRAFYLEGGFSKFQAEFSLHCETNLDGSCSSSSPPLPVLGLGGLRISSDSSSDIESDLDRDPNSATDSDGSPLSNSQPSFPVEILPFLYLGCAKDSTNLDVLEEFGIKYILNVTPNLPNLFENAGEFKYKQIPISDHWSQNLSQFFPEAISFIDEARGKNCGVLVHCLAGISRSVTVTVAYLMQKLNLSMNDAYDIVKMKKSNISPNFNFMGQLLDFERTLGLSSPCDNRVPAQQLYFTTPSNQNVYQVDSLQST
Assay [6] addresses Voltage-gated potassium channel subunit beta-2 (Rattus norvegicus) (UniProt P62483). As to the kind of experiment: inhibitors of rat Kvbeta2 reductase activity – biochemical, NADPH fluorescence, primary screen (AID 622;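 active means fluorescence slope higher than the sample average by over 3 SD, cut at about -0.22 in these data, passing the limit was not always enough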;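 further: slope of raw intensity against log time taken from 70 to 1610 s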). The following applies: recombinant KvBeta, 4-cyanobenzaldehyde reduction, at 10 µM, stronger effect = higher value.
For assay [7] the target is unchanged. Nature of the assay: enhancers of rat Kvbeta2 NADPH turnover – biochemical, NADPH fluorescence, primary screen (AID 623;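 active means NADPH fluorescence slope more negative than the mean of all samples by about 3 SD, 99.7% confidence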;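 further: fluorescence intensity change per second fitted from 20 to 320 s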). The following applies: Recombinant KvBeta, NADPH fluorescence decrease slope, 10 min; at 10 µM; stronger effect = lower value.
Assay [8] deals with Alpha-2C adrenergic receptor (Homo sapiens) (UniProt P18825). As to the kind of experiment: compounds altering alpha2C-coupled GIRK flux – cell-based, HEK293 alpha2C/GIRK1/2, thallium flux, primary screen (AID 624;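 active means fluorescence slope after compound addition differing from the mean of all screened samples at 99.7% confidence, in either direction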;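 further: slope of fluorescence ratio to pre-addition baseline per second over 15 to 24 s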). The following applies: thallium flux BTC fluorescence, at 10 µM, actives lie on both sides.
Sequence of Alpha-2C adrenergic receptor (Homo sapiens) (P18825 whole entry, looked up): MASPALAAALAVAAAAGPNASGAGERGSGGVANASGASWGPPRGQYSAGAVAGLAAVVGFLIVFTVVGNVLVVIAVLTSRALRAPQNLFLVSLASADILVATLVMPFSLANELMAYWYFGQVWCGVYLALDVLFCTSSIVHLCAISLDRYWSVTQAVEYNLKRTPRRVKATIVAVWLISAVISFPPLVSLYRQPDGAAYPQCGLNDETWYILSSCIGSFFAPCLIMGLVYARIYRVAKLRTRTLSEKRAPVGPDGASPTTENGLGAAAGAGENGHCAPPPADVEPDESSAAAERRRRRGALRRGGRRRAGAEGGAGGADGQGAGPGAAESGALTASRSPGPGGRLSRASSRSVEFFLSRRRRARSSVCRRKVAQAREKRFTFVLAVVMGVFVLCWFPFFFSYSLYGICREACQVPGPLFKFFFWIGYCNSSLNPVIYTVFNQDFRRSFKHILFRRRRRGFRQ
Assay [9] in a line: inhibitors of larval lipid processing in zebrafish, primary screen, whole organism, PED6 fluorescence, gall bladder and intestine (AID 686;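 active means a full or partial loss of lipid-probe fluorescence in the fish gall bladder, intestine or both, judged by eye; inactive means no fluorescence loss, or compound toxic to the fish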;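 further: larvae 5 to 7 days old with five fish per well; signal comes from phospholipase A2 cleavage of quenched PED6 carried via bile; overnight exposure to compound and PED6 before scoring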). Conditions: Zebrafish larvae PED6 lipid processing, fluorescence scoring; screened at 20 µM (by protocol).
A short description of assay [10]: loss of swimming-algae plug formation – whole organism, Chlamydomonas reinhardtii, WT vs cilia-less mutant, absorbance, 96-well, primary screen (AID 463189).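 Further: 0% = wild type cc124 cells in DMSO and 100% = ciliumless bld1 mutant cells.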 Conditions: Chlamydomonas reinhardtii gravitaxis, OD600 absorbance, 2 days; at 10 µM; stronger effect = higher value.
Assay [11] is described as follows: blockers of RIG-like receptor reporter activation – cell-based, Sendai virus stimulus, luciferase, 10K MLSCN set, TLR/RLR signaling modifier project, primary screen (AID 602276;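 active means inhibition at or above 50% at 10 µM; inactive means inhibition below 50%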;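 further: firefly luciferase from ISG56 promoter only with Renilla not read in this screen; 0% = Sendai virus plus DMSO and 100% = medium plus DMSO without virus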). Conditions: HEK293 RL24 IRF3 luciferase reporter, at 10 µM, stronger effect = higher value. In general terms: A reporter such as luciferase makes a cellular process visible.
A short description of assay [12]: TLR3 IRF3 reporter activation blockers – cell-based, poly I:C stimulus, luciferase, 10K MLSCN set, primary screen (AID 602277;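 active means inhibition of the reporter signal at or above 50%; inactive means inhibition below 50%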). The following applies: HEK293-TLR3 RL24 IRF3 luciferase reporter, at 10 µM, stronger effect = higher value.
[13] abbreviates: measured here: cell density z-score.
Setting [14] is: measured here: nuclear c-Myc green intensity z-score.
Where [15] appears, read: measured here: nuclear pErk red intensity z-score, stronger effect = higher value.

Structures are written as SMILES. Several values for one entry are separate records, joined by “and”; a condition that tells them apart may be missing. Equal values may be shown once. Activity calls are given as the source filed them.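 How the source made its calls, unless noted: active means inhibition at or above 50% relative to wild type and mutant plate controls; inactive means inhibition below 50%.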

Sequence of Voltage-gated potassium channel subunit beta-2 (Rattus norvegicus) (P62483 whole entry, looked up): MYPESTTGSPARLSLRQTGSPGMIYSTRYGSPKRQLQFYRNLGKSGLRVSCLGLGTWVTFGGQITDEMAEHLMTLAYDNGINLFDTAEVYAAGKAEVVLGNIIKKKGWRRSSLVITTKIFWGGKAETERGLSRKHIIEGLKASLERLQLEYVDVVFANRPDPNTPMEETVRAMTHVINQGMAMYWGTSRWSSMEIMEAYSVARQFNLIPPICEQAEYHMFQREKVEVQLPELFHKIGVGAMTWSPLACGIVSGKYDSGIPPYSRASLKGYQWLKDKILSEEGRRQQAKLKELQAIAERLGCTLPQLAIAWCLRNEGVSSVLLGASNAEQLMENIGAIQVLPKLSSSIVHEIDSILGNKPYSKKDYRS

`Oc1c(Cl)cc(Cl)cc1CNc1ccc(Br)cn1`: the cell count in assay [1] is 580. The inhibition in assay [1] is -1.3% (inactive); in assay [3], -9.9% (inactive); in assay [5], -3.5% (inactive); in assay [10], -5.67% (inactive); in assay [11], 17% (inactive); in [12], 20.5% (inactive). The inhibition of aggregation in assay [2] is -20.5% (inactive). Further, the nuclei count in assay [2] is 108%; in assay [3], 102%. Also, the z-score in assay [4] (setting [13]) was -1.08; in assay [4] (setting [14]), 0.507; in assay [4] (setting [15]), -0.618. Also, the fluorescence slope in assay [6] is -0.357 (inactive). In addition, the NADPH fluorescence slope in assay [7] was 1.5e-05 (inactive). Moreover, the slope in assay [8] was 0.00449 (inactive). The outcome in assay [9] was inactive.
Take `CC(CN1c2ccccc2Sc2ccccc21)N(C)C` (stereo not given): the cell count in [1] came to 546. For the same molecule, the inhibition in [1] is 2.6% (inactive); in assay [3], -48.8% (inactive); in assay [5] it was -0.828% (inactive); in assay [10], 91.5% (active) and 139% (active); in [11] it was 5.11% (inactive); in assay [12], 31% (inactive). Further, the inhibition of aggregation in [2] was 6.8% (inactive). For the same molecule, the values for the nuclei count in assay [2] and in assay [3] were 100% and 109%, respectively. For the same molecule, the z-score in assay [4] (setting [13]) is 2; in [4] (setting [14]), -0.736; in assay [4] (setting [15]) it was 0.272. The fluorescence slope in [6] is -0.478 (inactive). Further, in [7], the NADPH fluorescence slope was -1.7e-05 (inactive). Also, the slope in assay [8] is 0.0061 (inactive). The molecule was classed as inactive in [9].
Regarding `CN1CCN(/C=N/c2sc3c(c2C#N)CCCCC3)CC1`, in assay [1], the cell count is 536. The inhibition in assay [1] was -4.8% (inactive); in assay [3], -74.7% (inactive); in assay [5], -4.27% (inactive); in [10], 135% (active); in assay [11] it was -35.3% (inactive); in assay [12], -83.9% (inactive). For the same molecule, in [2], the inhibition of aggregation is 2.6% (inactive). For the same molecule, the results for the nuclei count in assay [2] and in assay [3] were 116% and 108%, respectively. Moreover, the z-score in [4] (setting [13]) is -3.34; in [4] (setting [14]) it was 0.909; in [4] (setting [15]), 1.9. Moreover, the fluorescence slope in assay [6] was -0.42 (inactive). Also, the NADPH fluorescence slope in assay [7] is -6e-06 (inactive). The slope in assay [8] is 0.00496 (inactive). For the same molecule, the call in assay [9] was inactive.
For the molecule `CCC(=O)Oc1ccc(/C(CC)=C(\CC)c2ccc(OC(=O)CC)cc2)cc1`, the cell count in assay [1] was 550. Moreover, the inhibition is -4.1% (inactive) in assay [1]; -13.5% (inactive) in assay [3]; 3.45% (inactive) in assay [5]; 9.5% (inactive) in assay [10]; 11.1% (inactive) in assay [11]; 42.9% (inactive) in [12]. Also, the inhibition of aggregation in assay [2] was 3.5% (inactive). Moreover, the figures for the nuclei count in assay [2] and in assay [3] were 97.5% and 127%, respectively. Further, the figures for the z-score in assay [4] (setting [13]), in assay [4] (setting [14]) and in assay [4] (setting [15]) were -0.723, 0.714 and 1.03, respectively. For the same molecule, the fluorescence slope in [6] was -0.443 (inactive). The NADPH fluorescence slope in assay [7] is -5.7e-05 (inactive). For the same molecule, in assay [8], the slope is 0.00761 (inactive). In [9], the molecule was called inactive.
Regarding `COc1ccc(/C=C/C(=O)Nc2ccccc2C(=O)O)cc1OC`, the cell count in assay [1] turned out to be 476. Further, the inhibition in assay [1] was -4.9% (inactive); in assay [3], -112% (inactive); in assay [5], 15.3% (inactive); in assay [10], 3.58% (inactive) and -6.51% (inactive); in assay [11], 16.4% (inactive); in assay [12] it was 23.3% (inactive). Also, the inhibition of aggregation in assay [2] is -20.4% (inactive). In addition, the nuclei count in assay [2] amounted to 103%; in assay [3] it was 128%. Further, the z-score in assay [4] (setting [13]) was 0.437; in assay [4] (setting [14]), -0.319; in assay [4] (setting [15]) it was -0.448. Besides, the fluorescence slope in assay [6] is -0.492 (inactive). In addition, in assay [7], the NADPH fluorescence slope was -8.1e-05 (inactive). Moreover, the slope in assay [8] was 0.0062 (inactive). Moreover, the result in assay [9] was inactive.
For the molecule `CCN(CC)c1ncc(C)c(=O)[nH]1`, the cell count in assay [1] came to 410. Further, the inhibition in [1] was -19.3% (inactive); in assay [3], -44.9% (inactive); in assay [5] it was -2.69% (inactive); in assay [10], 31.2% (inactive); in assay [11], 22.3% (inactive); in [12], 22% (inactive). Moreover, the inhibition of aggregation in [2] is -26.9% (inactive). The values for the nuclei count in [2] and in assay [3] were 121% and 111%, respectively. In addition, the z-score in assay [4] (setting [13]) was 0.304; in assay [4] (setting [14]), -0.433; in assay [4] (setting [15]) it was -0.0626. Also, in assay [6], the fluorescence slope was -0.541 (inactive). For the same molecule, the NADPH fluorescence slope in assay [7] is -8.2e-05 (inactive). Further, the slope in [8] was 0.00493 (inactive). Besides, in [9], the call was inactive.
Regarding `OC[C@H]1O[C@@H](n2cnc3c(NC4CCCC4)ncnc32)[C@H](O)[C@@H]1O`, the cell count in assay [1] amounted to 528. The inhibition in assay [1] is -13.1% (inactive); in assay [3] it was -19.6% (inactive); in assay [5] it was 11.3% (inactive); in assay [10], 30.3% (inactive); in [11], -1.14% (inactive); in assay [12], 12.9% (inactive). For the same molecule, the inhibition of aggregation in assay [2] was -15.5% (inactive). For the same molecule, the nuclei count amounted to 110% in [2] and 126% in assay [3]. Further, the z-score in [4] (setting [13]) was 1.27; in assay [4] (setting [14]), -0.327; in [4] (setting [15]), -0.893. For the same molecule, the fluorescence slope in [6] was -0.459 (inactive). Also, in assay [7], the NADPH fluorescence slope was 2.3e-05 (inactive). In addition, in assay [8], the slope is 0.00611 (inactive). Further, in assay [9], the outcome was inactive.
Take `CN(C=C1C(=O)CC(C)(C)CC1=O)CCN1CCNCC1`: in [1], the cell count stood at 624. In addition, the inhibition in assay [1] was -4.9% (inactive); in assay [3] it was -43.7% (inactive); in assay [5], -1.98% (inactive); in assay [10] it was 6.8% (inactive); in assay [11] it was 14.6% (inactive); in assay [12] it was 16.6% (inactive). Also, the inhibition of aggregation in assay [2] is -3.7% (inactive). Moreover, the nuclei count in assay [2] came out at 97.1%; in assay [3], 121%. Further, the z-score in [4] (setting [13]) was -0.672; in [4] (setting [14]) it was -0.802; in assay [4] (setting [15]), 1.89. Moreover, the fluorescence slope in assay [6] was -0.519 (inactive). The NADPH fluorescence slope in assay [7] was -5.2e-05 (inactive). In [8], the slope was 0.00485 (inactive). Besides, the outcome in assay [9] was inactive.
Regarding `N#Cc1nc(-c2cccs2)oc1NCCc1ccccc1`, in [1], the cell count amounted to 421. Also, the inhibition in assay [1] is -5.5% (inactive); in assay [3], -33.7% (inactive); in [5], -6.48% (inactive); in assay [10] it was 11.6% (inactive); in [11], -37.1% (inactive); in [12], -77.6% (inactive). Also, the inhibition of aggregation in assay [2] is 2.8% (inactive). The nuclei count in assay [2] came to 101%; in assay [3], 109%. In addition, the z-score in assay [4] (setting [13]) was -0.62; in assay [4] (setting [14]) it was -0.621; in [4] (setting [15]) it was -1.02. The fluorescence slope in assay [6] was -0.332 (inactive). For the same molecule, in [7], the NADPH fluorescence slope is 1.7e-05 (inactive). For the same molecule, the slope in assay [8] is 0.00708 (inactive). Besides, the molecule was called inactive in assay [9].
For the molecule `Cc1cccc(C)c1NC(=O)C1CCCCN1C` (stereo not given), the cell count in [1] came to 662. The inhibition was -8.2% (inactive) in assay [1]; -104% (inactive) in assay [3]; 3.45% (inactive) in [5]; 3.16% (inactive) in [10]; 12.7% (inactive) in assay [11]; 35.5% (inactive) in [12]. The inhibition of aggregation in [2] is -22% (inactive). Also, the figures for the nuclei count in assay [2] and in assay [3] were 108% and 139%, respectively. Besides, the z-score in assay [4] (setting [13]) is 1.2; in assay [4] (setting [14]), -0.238; in assay [4] (setting [15]), 0.358. Moreover, the fluorescence slope in [6] was -0.488 (inactive). Also, the NADPH fluorescence slope in [7] was -4.1e-05 (inactive). The slope in assay [8] was 0.00459 (inactive). Besides, in [9], the result was inactive.
